Bioassay records (PubChem BioAssay)
Pf Dd2 inh – blocks in vitro growth of P. falciparum Dd2; 120,000 tested, 4.3% active; P. falciparum Dd2 growth, SYBR Green, 72 h; Potency, µM (top dose mostly 28.9 µM), for the others: top-dose activity, negative = inhibition, hits mostly inhibitors; active = well fitted inhibition curve with a large enough effect;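 also: plate controls were DMSO vehicle for no effect and reference drug for full effect; nearly all actives have a fitted effect of over 65% in size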
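Readout: SYBR Green fluorescence, 485 nm excitation, 535 nm emission, after ~16 h lysis at 37C. Before that, Dd2-infected red cells (2.5% hematocrit) grew 72 h with compound, 29 uM top final concentration.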
The depositor's hits bear a star; i = inactive; [ ] = another dose, or the depositor's remark. Many of the other results were omitted from the sample, so hits are more common in it than they were. Potency is read from the fitted curve at half-maximal effect.

SMILES	Pf Dd2 inh
CCCN1CC[C@H]2COC(=O)N2c2cc(F)ccc2C1	i
COCC(=O)N1CCC(c2nn(-c3ccccc3)c(=O)[nH]2)CC1	-8.2%[44.1 µM]
COc1cccc(COC2CN(CC(C)C)C(=O)CN(C(=O)c3csc(C(C)=O)c3)C2)c1 (stereo not drawn)	-21.9%
COc1ccc(-c2nc3c(c(=O)[nH]2)CCN(C(=O)c2cc(Cl)ccc2OC)C3)cc1	10µM*
CN(C)c1cccc(-c2cn(C)c(=O)n3cc(CN4CC[S+](=O)([O-])CC4)nc23)c1	-18.3%[44.1 µM]
Cc1ncccc1OC1(C(=O)NCc2n[nH]c3c2CCC3)CCNCC1	8.1%
Cn1nccc1C(=O)N1CCC2(CC1)CC(N(Cc1ccc(F)cc1)C1CC1)CCO2 (stereo not drawn)	-21.7%
Cc1noc(C)c1CNCC1(CO)C[C@@H](O)[C@@H](O)C1 (stereo partly drawn)	-9.9%[44.1 µM]
CN1C(=O)CC(C(=O)O)C12CCN(Cc1cccc(-c3ccccc3)c1)CC2 (stereo not drawn)	-16.1%
CN(C(=O)Cc1cccc(Cl)c1)C1CCCc2ccccc21 (stereo not drawn)	14.1µM*
CCC(C)(C)C(=O)N1CCC(N2CC3CC(C2)[C@H]2CCCC(=O)N2C3)CC1 (stereo partly drawn)	-6.8%
Cn1cc(-c2cnc(Nc3cncnc3)c3c2CCO3)cn1	1.5%[44.1 µM]
COCCNC(=O)[C@@H]1C[C@H](Oc2cccnc2)CN1C(=O)Cc1c[nH]c2ccccc12	31.8%
O=C(Cn1nc2c(cc1=O)CCCCC2)NC1CCCc2c1[nH]c1ccccc21 (stereo not drawn)	-5.2%
COC(=O)c1c(NC(=O)CCCOc2ccccc2C)sc2c1CCC(C)C2 (stereo not drawn)	22.6%
CCOC(=O)c1cc(-c2ccccc2)n(-c2cccc(C(=O)N(CC)c3ccccc3)c2)c1C	i
O=C(CCCc1ccccc1)N1CC(c2noc(COc3ccccc3)n2)C1	-8.4%
Cc1cc(C(=O)N2CC[C@@H]3CN(S(C)(=O)=O)[C@@H]3C2)c(C)o1	-1.0%
COc1ccc(C(=O)N2CCC(n3cc(-c4nc(C)no4)nn3)C2)cc1OC (stereo not drawn)	-14.0%
Cc1ccc(NC(=O)C2CCN(S(=O)(=O)c3c(C)noc3C)CC2)cc1C	-9.3%
c1cc2c(cc1CN1CCOCC1)CNCCO2	7.94µM*
Cc1ccc2c(c1)nc1n2[C@@H](CNC(=O)c2ccc(C#N)cc2)COC1	i
O=C(c1cc2ccccc2oc1=O)N1CCC2(CCCN(Cc3ccccc3F)C2)C1 (stereo not drawn)	-1.9%
Cc1noc2c(Nc3ccc(C(N)=O)cc3)cc(-c3ccc(F)cc3)nc12	-3.7%[44.1 µM]
CCC(=O)N1Cc2ccccc2CC2(CCCCN2CC2CCNC2)C1 (stereo not drawn)	-2.5%
SMILES	Pf Dd2 inh
OC1(c2nc(Nc3ccc(OC(F)(F)F)cc3)n[nH]2)CCOCC1	i
Cc1nn(-c2ccccc2)c(Oc2ccc(F)cc2F)c1CCC(=O)NC(C)C	-16.8%
CN(C)CCC(=O)N1Cc2ccccc2CC2(CCCN2C)C1 (stereo not drawn)	2.3%
CC(C)NC(=O)c1nc(C(C)(C)C)c2ccccn12	-18.6%[44.1 µM]
COc1ccccc1C(=O)N1CCc2nc(C)nc(-c3ccc(Cl)cc3)c2C1	-6.4%
Cc1cc(C)cc(N2CCN(Cc3cn(-c4ccccc4)nn3)CC2=O)c1	11.2µM*
O=C(Nc1ccc(O)c(-c2nc3ccccc3o2)c1)c1sc2ccccc2c1Cl	0.4%
O=C(Cn1nc2c(cc1=O)CCCC2)Nc1nc(-c2ccccn2)cs1	-3.1%
N#Cc1cccc(-c2ccnc(N[C@H]3CO[C@H]4[C@@H]3OC[C@H]4OC(=O)Nc3cccc4ccccc34)n2)c1	11.2µM*
COCCNC(=O)C1COC2(CCN(C(=O)c3ccc(OC)cc3)CC2)N1C(=O)c1cccc(C)c1 (stereo not drawn)	-11.7%
Cc1cnc(CCNC(=O)c2cnccn2)n1CC1CC1	-1.4%
O=C(CC1C(=O)NCCN1Cc1ccoc1)NCc1nnc2n1CCCCC2 (stereo not drawn)	-6.0%
Cn1c(Cn2cccn2)nnc1C1CC(NC(=O)c2cc(C#N)c[nH]2)C1 (stereo not drawn)	1.9%
O=C(Cn1nc2c(cc1=O)CCCC2)NCCCc1nc2ccccc2[nH]1	4.6%
Cc1ccc(C(=O)Nc2c(C)nc3ccccn3c2=O)cc1	16.5%
O=C(NC1CCCN(c2cc(-c3ccc(F)cc3)[nH]n2)C1)C1CCCCC1 (stereo not drawn)	i
CC1=C[C@@H](CNC(=O)c2cnccn2)[C@H](C(C)C)C[C@H]1Cc1nc2ccccc2n1C	8.91µM*
O=C(Nc1cccn2cnnc12)c1ccc(S(=O)(=O)NCCO)cc1	-10.6%
O=C(c1c(OCC2CC2)cc(=O)n2c1CCOCC2)N1CCc2ccccc2C1	-0.4%
O=C(Nc1ccc(N2CCOCC2)cc1)[C@H]1CN(Cc2ccccc2)C[C@H]1C(=O)O	-9.5%
Cc1ccc(C2CCN(C(=O)c3cnn(-c4cccc(Cl)c4)c3C3CCN(C(=O)OC(C)(C)C)CC3)C2)cc1 (stereo not drawn)	4.47µM*
CC1CCN(S(=O)(=O)c2ccc3c(c2)oc(=O)n3CC(=O)NCc2ccc(F)cc2)CC1	5.62µM*
O=C(O)C[C@@H]1CCN(C(=O)C2CCCCC2)C[C@@H]1CCN1CCN(c2ccccn2)CC1	-2.9%
COc1ccc(OCCn2c(NC(=O)c3ccc(OC)cc3)nc3ccccc32)cc1	56.7%
